Our source for the z-score values is PubChem BioAssay.

Molecules are shown by their SMILES. Values without a mark were called inactive. The rule behind the calls is not given here.

This assay is described as follows: P. aeruginosa biofilm formation inhibitors, primary screen, strain PAO1, LB-PBS medium, absorbance 600 nm (AID 1176). Note: test concentration not given here. The following applies: P. aeruginosa PAO1 growth/biofilm, A600, 12 h; higher = more signal.
For the compound `C#CCN1[C@@H](Cc2ccc(O)cc2)C(=O)O[C@H](Cc2ccccc2)[C@@H]1/C=C/C1CC1`, the z-score was -0.353.

As to `CCCCCCCCCCC(O)C1C=CC2C(=O)NC(=O)C2N1Nc1ccc(Cl)cc1Cl` (stereo not given), the z-score is 0.201.

With `O=C(NCc1ccccc1)[C@@H]1c2ccccc2C(=O)N(C2Cc3ccccc3C2)[C@H]1c1ccc(CO)cc1`, the z-score was 0.581.

As for `CN(C)CCCCCCNC(=O)[C@@H]1C[C@@H]2C(=O)N3CCC[C@H]3C(=O)N2[C@@H]1c1ccc(O)cc1`, the z-score was 1.82.

Turning to `N#Cc1ccc(C(O)C2C=CC3C(=O)N(c4ccccc4)C(=O)C3N2Nc2ccccc2F)cc1` (stereo not given), the z-score is 0.0083.

For `COc1ccc([Si](C)(C)[C@@H]2[C@@H](CC(=O)N3Cc4ccccc4C[C@H]3CO)O[C@]3(C(=O)N(Cc4cccc(N5CCC5=O)c4)c4ccccc43)[C@H]2C)cc1`, the z-score is 2.04.

For `CS(=O)(=O)CCOC(=O)C1=CC(CCCO)=CC(C2CC2)N(Cc2cc3c(cc2Br)OCO3)C=C1C(=O)OCCS(C)(=O)=O` (stereo not given), the z-score was 0.118.

Turning to `NC(=O)N1C(=O)C2C(C1=O)C1C=C(CCCO)C2C(C2CC2)N1Cc1cc2c(cc1Br)OCO2` (stereo not given), the z-score is -0.778.

As for `O=C1OCCC=C[C@H]2OC34C=CCN(CCN5CCOCC5)C(=O)[C@H]3N(CCCCCO)C(=O)[C@@H]4C12` (stereo not given in full), the z-score was -0.484.

Turning to `CC(CO)N1C(=O)[C@@H]2C3C(=O)OCCC/C=C\[C@H]3OC23C=CCN(CCN2CCOCC2)C(=O)[C@@H]13` (stereo not given in full), the z-score was 0.053.

For `CCCCCCc1nc(-c2ccc(-c3ccc(Cl)c(Cl)c3)o2)c(C)c2c1[Si](C(C)C)(C(C)C)OC2`, the z-score was 0.668.

On to `CCOc1cc(C(O)C2C=CC3C(=O)N(c4ccccc4)C(=O)C3N2Nc2ccc(C(C)C)cc2)ccc1O` (stereo not given), for which the z-score is 0.779.

For the compound `CCOC(=O)C1=C[C@@H](C(C)C)N(S(=O)(=O)c2ccc(C)cc2)[C@H]1c1ccccc1F`, the z-score was 0.133.

Consider `COc1cc2c(cc1O)C(c1cccs1)N(Cc1cccc(OC(F)(F)F)c1)CC2` (stereo not given), for which the z-score is -0.0623.

For the compound `C=CCN1C(=O)[C@]2(Cc3ccccc3)N=C(c3ccc(OCCCO)cc3)O[C@@H]2c2ccccc21`, the z-score was 0.824.

Turning to `COc1ccc([Si](C)(C)[C@@H]2[C@@H](CCn3cc(CCO)nn3)O[C@]3(C(=O)N(Cc4cccc(N5C(=O)c6cccc7cccc5c67)c4)c4ccccc43)[C@H]2C)cc1`, the z-score is -0.459.

On to `C=CCN(Cc1ccccc1)C(=O)C(c1cccs1)N(C(=O)/C=C\C(=O)O)c1ccc(CCOCCO)cc1` (stereo not given), for which the z-score is 0.742.

Take `COC(=O)c1c2oc(c1C(=O)OC)C(=O)NC1(CCCCC1)c1cn(nn1)C[C@H](Cc1ccccc1)NC(=O)N[C@H](CO)CC2`: the z-score was 0.383.

As to `CC(=O)NCCCC[C@@H]1NC(=O)[C@H]2C[C@@H](C(=O)NCCCCCNC(=O)CS)[C@@H](c3ccc(O)cc3)N2C1=O`, the z-score is 0.395.

For the compound `COCCCNC(=O)[C@@]1(CCS(=O)(=O)c2ccccc2)N=C(c2ccc(OCCCO)cc2)O[C@H]1c1ccccc1N=[N+]=[N-]`, the z-score is -0.385.

For the compound `COc1ccc(NN2C(C(O)c3ccc(N(C)C)cc3)C=CC3C(=O)N(C4CCCCC4)C(=O)C32)cc1` (stereo not given), the z-score was 0.862.

On to `[N-]=[N+]=NCc1ccccc1[C@@H]1OC(c2ccc(OCCCO)cc2)=N[C@]1(CCS(=O)(=O)c1ccccc1)C(=O)N1CCCCC1`, for which the z-score was 0.286.

On to `COC(=O)C[C@H]1O[C@@H](CCc2ccccc2)[C@@H](C)[C@@H]1[Si](C)(C)c1ccc(OC)cc1`, for which the z-score was -0.529.

In the case of `CN1C(=O)C2C=CC(C(O)c3ccccc3)N(N3CCCCC3)C2C1=O` (stereo not given), the z-score is 0.462.

With `COC(=O)[C@@]1(Cc2ccc(OC)cc2)[C@H]2c3cc(C(=O)N4CCCC4)n(CCSCCO)c3C[C@H]2CN1C(=O)c1ccccc1`, the z-score is 0.923.

For the compound `COC(=O)c1c(CC[C@@H](CO)NC(=O)NCCc2c[nH]c3ccccc23)oc(C(=O)Cc2ccccc2)c1C(=O)OC`, the z-score was -0.771.

For `O[C@@H](Cc1ccccc1)[C@@H](/C=C/C1CC1)NCc1cccc(Cl)c1`, the z-score is -0.344.

Turning to `CN1CCC(CCCO)=CC1c1cccs1` (stereo not given), the z-score was -0.377.

As to `CO[C@H]1O[C@H](CO)[C@@H](OC(=O)Nc2ccc(Br)cc2)[C@@H]2OC(=O)[C@H](Cc3cccc(Br)c3)C/C=C/C[C@@H](Cc3cccc(Br)c3)C(=O)O[C@@H]12`, the z-score was 0.594.

For `COCC(=C=CC[C@@H](O)c1ccc(OCCO)cc1)C[C@@H](O)c1ccccn1`, the z-score is 1.05.

With `COC(=O)[C@@]1(Cc2ccc(OC)cc2)[C@H]2c3cc(C(=O)N(C)C)n(Cc4ccc(C(F)(F)F)nc4)c3C[C@H]2CN1C(=O)c1ccccc1`, the z-score is -0.0019.

For the compound `COCCCNC(=O)[C@@H]1c2ccccc2C(=O)N(Cc2ccccc2OC)[C@H]1c1ccc(CO)cc1`, the z-score is 1.23.

Consider `O=C1O[C@@H](c2ccccc2)[C@@H](c2ccccc2)N2[C@@H](c3ccc(OCCO)cc3)[C@]3(C(=O)Nc4ccc(C#CCCO)cc43)[C@@H](C(=O)NC[C@H](O)c3ccccc3)[C@H]12`, for which the z-score was 2.78.

Regarding `O=C(O)[C@H]1C[C@H]2C(=O)N3CCC[C@H]3C(=O)N2[C@H]1c1ccc(O)cc1`, the z-score is 0.0778.

As to `[N-]=[N+]=NCc1ccccc1C[C@@]1(C(=O)NCC(O)CO)N=C(c2ccc(OCCCO)cc2)O[C@@H]1c1ccccc1` (stereo not given in full), the z-score is 0.466.
